# High-throughput results from PubChem.
# The list is not random: actives were taken first. Their share in the collection is about 19%.
# TGFb SMAD3 inh = TGF-b pathway inhibition; HepG2 CAGA-GFP TGF-b/SMAD3 reporter, GFP fluorescence, 18 h; TGF-beta stimulated, 500 pg/mL final; Potency, µM (highest dose often 46.1 µM), hits mostly inhibitors; 1.2% of 410,000 active; AID 588855; note: nearly all actives have a fitted effect of over 65% in size
#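 Inhibition of TGF-beta-driven CAGA-GFP reporter expression in HEPG2 cells is measured by cellular GFP fluorescence after 18 h stimulation with 500 pg/mL recombinant TGF-beta in 1% FBS medium at 37 degrees C.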
# S-ASM inh = human S-ASM enzyme inhibition. placental ASM, HMU-PC fluorogenic substrate, 60 min. Potency, µM (titrated, usually from 57.5 µM), actives largely listed as inhibitors. 0.006% of 340,000 active
# Target sequence (P17405 47-631 limits assumed): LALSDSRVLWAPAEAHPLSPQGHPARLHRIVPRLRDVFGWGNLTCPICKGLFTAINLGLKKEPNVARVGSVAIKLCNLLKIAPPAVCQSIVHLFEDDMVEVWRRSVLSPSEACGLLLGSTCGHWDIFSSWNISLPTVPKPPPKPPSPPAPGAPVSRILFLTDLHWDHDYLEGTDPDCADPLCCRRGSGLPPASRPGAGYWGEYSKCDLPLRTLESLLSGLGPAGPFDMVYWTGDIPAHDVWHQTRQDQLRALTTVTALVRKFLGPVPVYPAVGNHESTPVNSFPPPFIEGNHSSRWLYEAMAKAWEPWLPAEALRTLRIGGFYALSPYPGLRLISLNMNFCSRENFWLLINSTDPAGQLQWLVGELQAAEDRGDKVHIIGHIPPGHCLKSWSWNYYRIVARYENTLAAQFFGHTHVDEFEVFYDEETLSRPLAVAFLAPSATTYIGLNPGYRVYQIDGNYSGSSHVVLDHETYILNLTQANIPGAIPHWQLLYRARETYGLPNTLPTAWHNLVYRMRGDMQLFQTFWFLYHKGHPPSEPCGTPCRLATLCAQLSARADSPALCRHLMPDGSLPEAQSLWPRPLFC
#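 HMU-PC0 cleavage (9 uM final) by human placental ASM, 60 min at 37 °C following 10 min compound exposure at RT; stopped at pH 10, fluorescence Ex 386/Em 447 nm.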
# HepG2 viability = kills HepG2 cells in TGF-b inhibitor counter-screen; HepG2 CAGA-GFP viability, ATP luminescence, 18 h; 0.76% of 410,000 active; Potency, µM (titrated, usually from 46.1 µM), most hits filed as cytotoxic
#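 CellTiter-Glo luminescence gave cytotoxicity after 18 hours at 37 degrees C. The cells were HepG2 CAGA-GFP in 1% FBS DMEM, stimulated with 500 pg/mL TGF-beta after compound addition. %Activity was normalised to no-cell wells (complete cell-killing) and DMSO (no toxicity), and curves were fitted and classified.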
# TDP1 cell noCPT = qHTS for Inhibitors of human tyrosyl-DNA phosphodiesterase 1 (TDP1): qHTS in cells in absence of CPT; DT40 Tdp1-/- hTDP1 cells, no CPT, ATP luminescence, 48 h; Potency, µM (highest dose often 46.2 µM), hits mostly inhibitors; 15% of 420,000 active; note: nearly all actives have a fitted effect of over 55% in size
#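 DT40 Tdp1-/-;hTDP1 cells, no CPT (DMSO vehicle only), 400 cells/well; compounds pin-transferred; ≥48 hr, 37 °C; CellTiter-Glo 30 min RT dark, luminescence read.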
# TDP1 cell CPT = DT40-hTDP1 cell growth loss with CPT; chicken DT40 Tdp1-/-;hTDP1 cells + 20 nM CPT, ATP luminescence, 48 h; Potency, µM (titrated, usually from 46.2 µM), most hits filed as inhibitors; 12% of 420,000 active; AID 686979; note: nearly all actives have a fitted effect of over 55% in size
#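 Chicken DT40 Tdp1-/- cells complemented with human TDP1, 400 cells/well, exposed to compounds plus 20 nM camptothecin for at least 48 h at 37 C; viability read as ATP content by CellTiter-Glo luminescence.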
# IL-1B inflam inh = inflammasome signaling inhibition, IL-1 beta readout; THP-1 LPS/ATP IL-1B secretion, AlphaLISA, 16 h; hits give low values; activity change, % at 57.5 µM; 4.7% of 360,000 active; AID 743279; in the data active = activity change below about -50%; inconclusive = mostly about -30% to -49%
#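 Secreted IL-1B measured by AlphaLISA bead assay after 16 h compound exposure of THP-1 cells; compounds (final up to 57.5 uM) added 1 h before LPS (250 ng/mL) and ATP (1.25 mM) stimulation; lower signal means less secretion.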
# Hits are given with their value; n = inactive; u = inconclusive; x = no result given. Unless noted, calls come from the whole dose curve; as a rule, active = well fitted curve in the direction sought with a large enough effect; inconclusive = small, poorly fitted or top-dose-only effect, or another doubt; inactive = no such curve, though single readings can be large; an effect the other way counts as inactive or inconclusive.
SMILES,TGFb SMAD3 inh,S-ASM inh,HepG2 viability,TDP1 cell noCPT,TDP1 cell CPT,IL-1B inflam inh
COc1ccc(NC(=O)CC2(CC(=O)O)CCCC2)cc1,n,n,n,n,n,n
COc1ccc(S(=O)(=O)N2CCOC23CCN(S(=O)(=O)c2ccc(C)cc2)CC3)cc1,n,n,n,u,u,n
CCN(CC)CC(=O)Nc1cc(N(C)C)nc2ccccc12,n,n,n,n,n,x
O=C(NCc1ccccc1)c1ccc(NC(=O)N2CCSc3ncccc32)cc1,n,x,n,n,n,x
CCC1(CC)NC(=O)N(CC(=O)Nc2ccc(OCc3ccccc3)cc2)C1=O,n,n,n,18µM,u,n
CCc1nc2ccccc2c(C(=O)OCC(=O)C(C)(C)C)c1C,n,n,n,18µM,u,n
COc1ccc(Cl)cc1S(=O)(=O)N1CCCc2ccccc21,n,n,n,n,n,n
CCCCc1ccc(S(=O)(=O)NC(=O)C2(C)CCN2C(=O)C/C=C/c2ccccc2)cc1 (configuration not stated),n,x,n,u,u,n
COc1cccc(Cc2nc3cccnc3n2C2CCN(Cc3ccc(C)s3)CC2)c1,x,x,x,n,n,x
COc1ccc(C)cc1S(=O)(=O)N1CCC2(CC1)OCCN2S(=O)(=O)c1ccccc1,n,n,n,u,u,n
CC(C)C(=O)Nc1ccc(C(=O)N/N=C/c2cc(Br)cc(Br)c2O)cc1,u,n,n,13µM,7.3µM,n
C/C(=N\NC(=O)c1ccn(C)n1)c1ccc(NC(=O)C2CCC2)cc1,n,n,n,n,u,n
Cc1cc(C)cc(NC(=O)[C@H]2O[C@@H]3OC(C)(C)O[C@@H]3[C@H]3OC(C)(C)O[C@H]32)c1,n,x,n,u,n,x
CCN(Cc1ccccc1)c1ccc(/C=C(\C#N)c2ccccn2)cc1,n,n,n,u,n,n
Cc1ccc(-n2nc3c(N4CCCC(C(=O)NCc5ccccc5C)C4)nnc(C)c3c2C)cc1 (configuration not stated),u,x,n,14.6µM,14.6µM,x
COc1ccc(-c2cncnc2-c2ccc(OC)cc2O)cc1,n,n,n,u,u,n
CN1CCN(c2ncc3nc(-c4cn(C)c5ccccc45)c(=O)n(Cc4cccs4)c3n2)CC1,x,x,x,0.366µM,1.64µM,x
Cc1cccc(NC(=O)c2ccc(CNS(=O)(=O)c3ccc4c(c3)C(C)(C)C(=O)N4C)cc2)c1,n,x,n,12µM,21µM,x
CCOC(=O)c1cnc2ccc(C)cc2c1Sc1ccccc1,n,n,n,26µM,u,n
Cc1ccccc1-n1nc(CO)c(C(=O)NCC(c2ccccc2)c2ccccc2)n1,n,x,n,21µM,u,x
CNCCNS(=O)(=O)c1cccc2cnccc12,x,x,x,u,18.4µM,x
Cc1cccc(C(=O)NCC(=O)OCCOc2ccccc2Cl)c1,n,n,n,n,u,n
COc1ccc(CNc2oc(-c3ccc(COc4ccccc4C)o3)nc2C#N)cc1,n,x,14µM,u,u,x
CN(C)c1ccc(-c2c(C3C4C=CCCC4(C)C(=O)N3Cc3ccccc3)ccc3ccccc23)cc1 (configuration not stated),u,x,n,x,x,x
Cc1ccc(N2C(=O)CCSC23C(=O)N(Cc2ccccc2)c2ccccc23)cc1F (configuration not stated),u,x,n,12µM,21µM,x
CCC(C)/C(C)=N/NC(=O)c1ccc(CSc2nc3ccccc3s2)cc1 (configuration not stated),n,n,n,23µM,15µM,n
O=C(NC1CCC(n2cc(C(=O)NC3CC3)nn2)CC1)C(=O)c1ccccc1 (configuration not stated),x,x,x,n,n,x
